Assay results: PubChem BioAssay (NCI)
Compounds without any hit were thinned out: in the full panel of roughly 83,000, 20% have a hit.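 Cells were grown in 96-well plates and exposed to the test compound at a single concentration for 48 hours; results are reported as percent growth, with values below 10 considered active.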 Unmarked numbers belong to inactive results. The source made the active and inactive calls.

What follows are compounds tested on MCF7 breast (assay: NCI-60 one-dose screen, 48 h (100 = growth as untreated, 0 = no growth, -100 = all killed)). Settings: 10 µM unless noted.
Description: Growth inhibition of the MCF7 human tumor cell line is measured as a screen for anti-cancer activity. Cells are grown in 96 well plates and exposed to the test compound for 48 hours. Compounds are tested at a single concentration, which is 10^-5 M for most compounds. The reported endpoint is percent growth (GI% or GIPRCNT), where numbers from 0 - 100% represent growth inhibition, and numbers from -100% - 0 represent cell death. For example, a value of 40 represents 60% growth inhibition. A value of 0 means no net growth occurred over the course of the experiment. A value of -40 indicates 40% of cells at the beginning of the experiment died by the end of the experiment. A value of -100 means all cells are dead at the end of the experiment.
NCI-60 Human Tumor Cell Lines Screen was performed using the standard one-dose NCI protocol, which is described in more detail at https://dtp.cancer.gov/discovery_development/nci-60/default.htm.
Compounds with GIPRCNT values below 10 were considered active. Activity score was based on GIPRCNT using the following formula: […]
Score is 0 for GIPRCNT values of 100 or above, 50 for GIPRCNT values of 0, and 100 for GIPRCNT values of -100.
Compound O=C1Nc2ccc(Cl)cc2/C1=C/c1ccc(OCC(=O)c2ccc(Br)cc2)cc1 has a growth of 80.1%.
For Cc1cccc2sc(/N=C(\N)C(Br)Br)nc12, the growth was -13.3% (active).
O=C1c2c(c3c4cccnc4[nH]c3c3ccc4ccccc4c23)C(=O)N1CCO was tested, and the growth was 30.2%.
For COc1ccc(N/N=C/c2c(-c3ccc(S(C)(=O)=O)cc3)nc3ccccn23)cc1, the growth was 24.3%.
With CC(C)(C)Nc1nc2c(OCCc3ccccc3)cccn2c1-c1ccccc1Cl the growth was -10.6% (active).
O=C1c2c(c3c4cc(Br)ccc4[nH]c3c3ccc4ccccc4c23)C(=O)N1CCO was tested, and the growth was 34.3%.
For N/C(=N\c1nc2c(Br)cccc2s1)C(Br)Br, the growth was -26.3% (active).
In the case of C=C1CC[C@H]2[C@@](C)(CCC3OC(c4ccc(OCc5cn(C6CC(OC(C)=O)C(OC(C)=O)C(COC(C)=O)O6)nn5)cc4)OC[C@]32C)[C@@H]1/C=C/C1=CCOC1=O (stereo not given in full), the growth was 44.4%.
With C#Cc1nc(C2=C(C)C(O)/C(=N/O)C2)cs1 (stereo not given) the growth was 68.5%.
With N/C(=N\c1nc2c(Cl)cc(Cl)cc2s1)C(Cl)(Cl)Cl the growth was 24.8%.
Work on Nc1cc(-c2c[nH]c3ccccc23)nc2cc(-c3c[nH]c4ccccc34)nn12 yielded a growth of 26.7%.
With CNC(=O)c1cc(-c2ccc(NC(=O)Nc3ccc(N4CCN(C)CC4)c(C(F)(F)F)c3)cc2)nc2cccnc12 the growth was -100% (active).
COc1ccc(C(=O)/C=C/c2ccc(OCc3ccc(C)cc3)c(OC)c2)cc1OC gave a growth of 25.9%.
In the case of Clc1ccc2oc3c(NCCCN4CCOCC4)c4ccccc4nc3c2c1, the growth was 7.12% (active).
For CN(C)CCCOc1c2ccc(Cl)cc2nc2c1oc1ccc(Cl)cc12, the growth was -80.9% (active).
In the case of O=C(N/N=C/c1ccc[nH]1)c1[nH]c2ccc(Br)cc2c1-c1ccccc1, the growth was 3.98% (active).
Work on COC1CCN(Cc2ccc3c(NNC(=O)c4cnccn4)nc4cc(F)ccc4n23)C1 (stereo not given) yielded a growth of 14%.
Compound NS(=O)(=O)c1cccc(Nc2nc(SCC(=O)c3ccc(Br)cc3)nc3ccccc23)c1 has a growth of 32.4%.
N#Cc1nc(-c2ccccc2)oc1N1CC[C@@H](CO)C1 was tested, and the growth was 70.5%.
In the case of O=C(N/N=C/c1ccc(Br)s1)c1[nH]c2ccc(Br)cc2c1-c1ccccc1, the growth was 7.06% (active).
With CN(C)CCCNc1c2ccccc2nc2c1oc1ccc(Cl)cc12 the growth was -25.7% (active).
COc1cc2nc(-c3ccc(C)cc3)cc(OCCCNCC3CCCO3)c2cc1OC (stereo not given) was tested, and the growth was 59.7%.
N#Cc1c(-c2ccc(Cl)cc2)nc2c(-c3ccccc3)c(Nc3ccccc3)nn2c1N was tested, and the growth was 47.9%.
For COc1ccc(/C=N/NC(=O)c2[nH]c3ccc(Br)cc3c2-c2ccccc2)o1, the growth was 9.83% (active).
COc1ccc(COc2ccc(/C=C3/C(=O)Nc4cc(Cl)ccc43)cc2)cc1 was tested, and the growth was 82.1%.
C=CCSc1ccc2c(c1)C(N1CCNCC1)=Nc1ccccc1O2 was tested, and the growth was 59.2% [8.25 µM].
With CC(C)Sc1nc(Nc2ccc(S(N)(=O)=O)cc2)c(C#N)c(-c2ccc(F)cc2)n1 the growth was 31.6%.
C#Cc1nc(C2=C(C)C(=N\O)/C(=N/O)C2)cs1 gave a growth of 72.5%.
Cc1sc2nc(NCc3ccccc3Cl)[nH]c(=O)c2c1C showed a growth of 80.6%.
For [Cl][Ru].c1ccc(-c2cc(-c3ccccn3)nc(-c3ccccn3)c2)cc1.c1ccc(-c2ccnc3c2ccc2c(-c4ccccc4)ccnc23)cc1, the growth was -28.2% (active).
CC(C)NC(=O)c1cc(-c2ccc(NC(=O)Nc3ccc(N4CCOCC4)c(C(F)(F)F)c3)cc2)nc2cccnc12 showed a growth of 37.2%.
Cn1c(SCC(=O)Nc2ccc(-c3nc4ccc([N+](=O)[O-])cc4[nH]3)cc2)nc2ccccc2c1=O showed a growth of 45.3%.
For CCOC(=O)c1sc(NCC(=O)Nc2cccc([N+](=O)[O-])c2)c(C(=O)OCC)c1C, the growth was -4.78% (active).
Cc1nc2cnc(N)c(C#Cc3cncc(C(=O)Nc4ccc(Cl)c(C(F)(F)F)c4)c3)c2nc1C was tested, and the growth was -67.5% (active).
COc1ccc(NC2=CC(=O)C(C)=C(C)C2=O)cc1 was tested, and the growth was 71.9%.
With Cc1c(Nc2nnc(SCC(=O)Nc3sc4c(c3C#N)CCCC4)s2)c(=O)n(-c2ccccc2)n1C the growth was 93.5%.
Compound O=C(CN1CCOCC1)NNc1ncnc2ccccc12 has a growth of 64.6%.
C=CCn1c(SCC(=O)c2ccc(Br)cc2)nnc1-c1c[nH]c2ccccc12 was tested, and the growth was 97.9%.
For N#Cc1nc(-c2ccccc2)oc1N1CCC(CO)C1 (stereo not given), the growth was 49.8%.
CN(C)c1ccc(/C=c2\sc3nc4ccccc4n3c2=O)cc1 gave a growth of 70.3%.
